According to PubChem BioAssay AID1851 (National Center for Advancing Translational Sciences (NCATS), 2009):
In all, about 16,000 compounds went through this assay and about 5,800 (36%) were called active. Roughly 23% stayed inconclusive and do not appear here. Calls come from the whole dose curve; as a rule, active = well fitted curve in the direction sought with a large enough effect; inconclusive = small, poorly fitted or top-dose-only effect, or effect the other way; inactive = no such curve, though single readings can be large or run the other way. The list shows a part of the results. Peptide text beside a SMILES is read from it.

The compounds below were run against Cytochrome P450 2C19 (Homo sapiens) (UniProt P33261) (assay: Cytochrome panel assay with activity outcomes). Conditions: recombinant CYP, pro-luciferin dealkylation, luminescence, p450-cyp2c19; series mostly up to 57.1 µM; activity, negative = inhibition: at the top concentration.
Sequence of Cytochrome P450 2C19 (Homo sapiens) (P33261 whole entry, looked up): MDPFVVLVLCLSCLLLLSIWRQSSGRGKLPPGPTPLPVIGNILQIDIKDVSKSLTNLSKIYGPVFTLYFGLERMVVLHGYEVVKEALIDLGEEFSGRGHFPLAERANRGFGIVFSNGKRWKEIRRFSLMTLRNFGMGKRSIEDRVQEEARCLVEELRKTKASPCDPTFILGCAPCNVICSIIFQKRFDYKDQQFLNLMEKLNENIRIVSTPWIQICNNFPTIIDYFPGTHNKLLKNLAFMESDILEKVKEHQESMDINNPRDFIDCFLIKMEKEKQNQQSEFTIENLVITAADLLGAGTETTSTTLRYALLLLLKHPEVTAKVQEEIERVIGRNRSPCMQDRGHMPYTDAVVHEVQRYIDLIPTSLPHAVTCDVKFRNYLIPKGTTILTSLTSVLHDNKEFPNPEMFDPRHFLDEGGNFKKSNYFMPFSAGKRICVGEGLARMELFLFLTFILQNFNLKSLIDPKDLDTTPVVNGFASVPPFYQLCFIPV
% is set by controls: 0 for no effect and ±100 for the full control effect.

Row | Compound | AC50 | activity, negative = inhibition
1 | N#CC(=C(/N)Sc1ccccc1N)/C(C#N)=C(/N)Sc1ccccc1N | – | -43% (inactive)
2 | CCC/C=C(\CCC)C(NS(=O)(=O)c1ccccc1)c1ccc(C(F)(F)F)cc1 (stereo not given) | 7.94 µM (active) | –
3 | NCC[C@H]1CCC[C@H](CCN)N1 | – | -4.62% (inactive)
4 | CCCCC(=O)NC(=S)Nc1cccc(NC(=O)CC)c1 | 10 µM (active) | –
5 | C[C@H](O/N=C1/[C@H]2O[C@@H]2[C@@H](O)[C@H]2[C@H]1CCn1c(=O)n(-c3ccccc3)c(=O)n12)c1cn([C@H]2COC[C@H]2O)nn1 | – | 42.5% [at 11.4 µM] (inactive)
6 | COc1cccc(Cn2c(=O)c(-c3ccccc3)nc3cnc(N4CCN(C)CC4)nc32)c1 | – | -13.9% (inactive)
7 | O=C(O)c1cccnc1 | – | 6.1% [at 25.6 µM] (inactive)
8 | CCCNS(=O)(=O)c1ccc(OCC(=O)OC)cc1 | 10 µM (active) | –
9 | Cc1cccc[n+]1CC(=O)Nc1ccc([N+](=O)[O-])cc1Cl | 3.16 µM (active) | –
10 | C=CCNC(=O)c1cccn1-c1ccsc1C(=O)OC | – | -9.71% (inactive)
11 | CCOC(=O)c1c(NC(=O)c2c(C)noc2C)sc2c1CCCCC2 | inactive | –
12 | CSCC[C@@H]1NC(=O)C/C=C\[C@@H](C)COC(=O)[C@@H](C)COC1=O | – | 30.8% [at 11.4 µM] (inactive)
13 | COCCNC(=O)CCCCCn1c(=S)[nH]c2ccccc2c1=O | 22.4 µM (active) | –
14 | Cc1nn(Cc2c(F)c(F)c(F)c(F)c2F)c(C)c1NC(=O)c1c(-c2ccccc2)nn(-c2ccccc2)c1C | 2.24 µM (active) | –
15 | O=S(=O)(Nc1ccc(Cc2ccncc2)cc1)c1cccs1 | 0.0224 µM (active) | –
16 | O=C(CSc1nc2ccccc2c(=O)n1CCCO)NCc1ccccc1 | 11.2 µM (active) | –
17 | CC(Oc1ccc(-c2ccccc2)c(F)c1)c1ccn(S(=O)(=O)c2ccc(Cl)cc2)n1 (stereo not given) | 3.55 µM (active) | –
18 | Cc1n[nH]c(=O)n1-c1cccc(C(F)(F)F)c1 | – | -22% (inactive)
19 | CC(=O)N[C@@H](CC(=O)O)C(=O)N[C@@H](CCC(=O)O)C(=O)O (Ac-Asp-Glu-OH) | inactive | –
20 | CC[n+]1c(P(=O)([O-])c2ccccc2)[nH]c2ccccc21 | – | -15.5% (inactive)
21 | CC(=O)c1cccc(NS(=O)(=O)c2ccc(N/C=C\C(=O)c3ccc(F)cc3)cc2)c1 | 5.62 µM (active) | –
22 | C=CCOC(=O)C1=C(C)NC(SCC(=O)OCC)=C(C#N)C1c1ccc(C)cc1 (stereo not given) | 2.82 µM (active) | –
